Screening data as filed in PubChem.
HEK293 tox: HEK 293 cell cytotoxicity | HEK 293 viability, ATP luminescence (CellTiter-Glo), 48-72 h | Potency, µM (doses to about 115 µM), hits mostly inhibitors | 94,000 tested, 6.6% active; active = well fitted curve in the direction sought with a large enough effect; inconclusive = small, poorly fitted or top-dose-only effect, or another doubt; inactive = no such curve, though single readings can be large; an effect the other way counts as inactive or inconclusive; also: nearly all actives have a fitted effect of over 60% in size
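ATP-coupled CellTiter-Glo luminescence served as viability read-out, recorded 10 min after reagent addition at room temperature. HEK 293 cells, 250 cells/well, had been incubated with pintool-transferred compound for 48 or 72 hr at 37 degree Celsius.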
3T3 cytotox: kills NIH 3T3 cells | NIH 3T3 viability, CellTiter-Glo ATP luminescence, 48-72 h | 94,000 tested, 4.3% active | Potency, µM (titrated, usually from 96.7 µM), most hits filed as inhibitors | AID 1345082; active = well fitted curve in the direction sought with a large enough effect; inconclusive = small, poorly fitted or top-dose-only effect, or another doubt; inactive = no such curve, though single readings can be large; an effect the other way counts as inactive or inconclusive; also: nearly all actives have a fitted effect of over 55% in size
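ATP-dependent luminescence (CellTiter-Glo) served as the viability signal for NIH 3T3 cells treated with compound for 48 or 72 hr at 37 °C.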
Luciferase inh: inhibitors of firefly (Photinus pyralis) luciferase; 76,000 tested, 2.5% active; P08659; purified P. pyralis luciferase, luminescence, biochemical; Potency, µM (titrated, usually from 115 µM), hits mostly inhibitors; active = well fitted curve in the direction sought with a large enough effect; inconclusive = small, poorly fitted or top-dose-only effect, or another doubt; inactive = no such curve, though single readings can be large; an effect the other way counts as inactive or inconclusive; also: nearly all actives have a fitted effect of over 65% in size
Target sequence (P08659 whole entry, looked up): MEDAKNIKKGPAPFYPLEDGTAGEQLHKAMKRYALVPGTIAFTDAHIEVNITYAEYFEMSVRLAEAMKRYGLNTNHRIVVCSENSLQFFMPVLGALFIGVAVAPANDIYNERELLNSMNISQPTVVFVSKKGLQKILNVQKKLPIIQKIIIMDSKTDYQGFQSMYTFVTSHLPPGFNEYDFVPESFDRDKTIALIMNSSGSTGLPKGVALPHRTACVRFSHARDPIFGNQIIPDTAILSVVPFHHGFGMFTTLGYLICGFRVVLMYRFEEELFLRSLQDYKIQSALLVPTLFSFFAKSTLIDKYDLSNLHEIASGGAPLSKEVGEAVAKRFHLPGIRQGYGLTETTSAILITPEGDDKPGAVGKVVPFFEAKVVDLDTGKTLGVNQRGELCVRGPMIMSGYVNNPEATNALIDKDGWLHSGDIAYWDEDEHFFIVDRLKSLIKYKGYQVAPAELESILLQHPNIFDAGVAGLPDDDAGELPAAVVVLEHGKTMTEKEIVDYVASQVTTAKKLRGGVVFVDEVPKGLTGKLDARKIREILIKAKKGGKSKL
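Purified 10nM P. pyralis luciferase with 10uM D-luciferin and 10uM ATP in 50mM Tris acetate pH 7.5, 10mM Mg acetate, 0.01% Tween-20, 0.05% BSA. qHTS titration; luminescence read by CCD imager.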
hNpr1 antagonist: blocks ANP-stimulated signaling of human Npr1 receptor. P16066. HEK293 hNpr1 GloSensor cGMP, ANP-stimulated luminescence. Potency, µM (titrated, usually from 46.3 µM), hits mostly inhibitors. 76,000 tested, 1.6% active. AID 1347048; also: nearly all actives have a fitted effect of over 60% in size
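Compound pre-incubated 30 min at room temperature on GloSensor-loaded HEK293 cells stably carrying hNpr1 and the pGS-40F cGMP biosensor. Stimulation uses hNppA at 0.1 nM final; luminescence is taken at baseline and 20 min post-agonist.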
Npr1 antag conf: hNpr1 antagonism, confirmation assay; HEK293 hNpr1 cGMP GloSensor luminescence, ANP-stimulated; AID 1347044; 1,400 tested, 76% active; shares compounds with hNpr1 antagonist; Potency, µM (top dose mostly 57.6 µM), hits mostly inhibitors; also: nearly all actives have a fitted effect of over 70% in size
Npr2 selectivity: antagonizes human Npr2, subtype selectivity check; shares compounds with hNpr1 antagonist; HEK293 hNpr2 GloSensor cGMP luminescence, CNP-stimulated; Potency, µM (doses to about 57.6 µM), actives largely listed as inhibitors; 1,400 tested, 67% active; AID 1347046; also: nearly all actives have a fitted effect of over 70% in size
FLuc inh counter: counter-screen for Npr1 antagonists: firefly luciferase inhibitors. Potency, µM (series often up to 57.6 µM), usual class: inhibitors. purified FLuc enzyme, luminescence, Km substrate. AID 1347047. 1,400 tested, 0.7% active. shares compounds with hNpr1 antagonist; active = well fitted curve in the direction sought with a large enough effect; inconclusive = small, poorly fitted or top-dose-only effect, or another doubt; inactive = no such curve, though single readings can be large; an effect the other way counts as inactive or inconclusive
GloSensor cGMP: control cell line activity, Npr1 antagonist counter-screen; shares compounds with hNpr1 antagonist; HEK293 GloSensor cGMP, SNP-stimulated, luminescence; Potency, µM (titrated, usually from 57.6 µM), usual class: inhibitors; 1,400 tested, 69% active; AID 1347051; also: nearly all actives have a fitted effect of over 70% in size
A number is an active result; i = inactive; ? = inconclusive; nt = not tested or not shown. Sampled rows, rich in hits. Any-hit rate of the full collection: about 11%. Unless noted, calls follow the shape of the full dose curve.

SMILES	HEK293 tox	3T3 cytotox	Luciferase inh	hNpr1 antagonist	Npr1 antag conf	Npr2 selectivity	FLuc inh counter	GloSensor cGMP
CN(C(=O)c1cnc2n[nH]c(-c3ccccc3)c2n1)c1ccccc1	?	?	i	16µM	31µM	31µM	i	20µM
Cc1ccc(C)c(-c2ccc(C(=O)NCCCn3ccnc3C(C)C)cn2)c1	?	?	i	?	nt	nt	nt	nt
COc1cccc(-c2nc3cnccn3c2NCCC(=O)N2CCc3ccccc32)c1	?	i	i	i	nt	nt	nt	nt
COc1cccc(-c2cc(C3CCN(S(=O)(=O)c4ccc(C(C)=O)cc4)CC3)[nH]n2)c1	?	?	i	14µM	24µM	24µM	i	24µM
Cc1ccccc1C(=O)N1CCN(C(=O)c2nnn3c2COC(c2ccc(Cl)cc2)C3)CC1 (centres undefined)	?	?	i	?	27µM	?	i	?
COc1ccccc1C(=O)NC1CCN(c2cc(-c3ccccc3)[nH]n2)C1 (centres undefined)	?	i	i	i	nt	nt	nt	nt
O=C(c1cccc(F)c1)N1CCC(Cc2nc(-c3ccccc3)no2)CC1	?	?	i	6.3µM	6.9µM	9.7µM	i	6.9µM
Cc1cccc(-n2nc(C)c(CCC(=O)NC3CC3)c2Oc2ccc(F)cc2F)c1	?	?	i	i	nt	nt	nt	nt
Cc1cccc2c1nc1n2[C@@H](CNCc2ccccc2)COC1	?	?	i	20µM	31µM	31µM	i	22µM
O=C(C1COc2ccccc2O1)N1CCN(c2cc(-c3ccc(Cl)cc3)[nH]n2)CC1 (centres undefined)	44.7µM	?	i	?	15.3µM	21.7µM	i	13.7µM
CCCS(=O)(=O)N1CCCC1c1nc2ccccc2s1 (centres undefined)	?	i	i	i	nt	nt	nt	nt
CSc1cccc(NC(=O)Cn2c(N3CCC(C)CC3)nc(C)cc2=O)c1	11µM	11µM	i	11µM	12µM	14µM	i	9.7µM
COc1cccc(C(=O)N2CCc3onc(-c4cccc(F)c4)c3C2)c1OC	20µM	?	i	10µM	21.7µM	21.7µM	i	19.3µM
Cc1nn2c(c1-c1ccccc1-c1ccccc1)N(CCC(C)C)CCC2	7.9µM	8.9µM	i	1.6µM	0.99µM	1.6µM	i	0.79µM
CCOc1nccn2c(-c3ccc(CNC(=O)c4ccnn4C)cc3)cnc12	?	?	i	i	nt	nt	nt	nt
Cc1cccc(-c2ccccc2CN)c1	i	i	nt	nt	nt	nt	nt	nt
CCc1ccc(NC(=O)Cn2nc3n(c2=O)CCCCC3)cc1	i	i	i	i	nt	nt	nt	nt
CC(=O)N1CCN(c2nc3c(s2)CC(C(=O)Nc2cc(F)cc(F)c2)CC3)CC1 (centres undefined)	10µM	?	i	10µM	17.2µM	19.3µM	i	10.9µM
C[S+](=O)([O-])c1ccc(-c2cc(C(=O)NCCc3ccc(Cl)cc3)nn3cccc23)cc1	?	22µM	nt	nt	?	?	15µM	?
CC(=O)N1CCc2nn(CC(=O)Nc3cccc(Cl)c3C)c(=O)cc2C1	i	i	i	i	nt	nt	nt	nt
O=C(c1ccc(Br)cc1)N1CCN(c2cc(-c3ccc(Cl)cc3)[nH]n2)CC1	44.7µM	39.8µM	i	?	21.7µM	24.3µM	i	15.3µM
O=C1COCCN1c1cc(-c2cccc(F)c2)cn2cncc12	i	?	i	i	nt	nt	nt	nt
COc1ccc(CN2CCN3C(=O)N(Cc4ccc(OC)cc4)C[C@H]3C2)cc1	?	?	i	14µM	13µM	18µM	i	14µM
Cc1ccsc1C(=O)N1CCN(c2cc(-c3ccc(Cl)cc3)[nH]n2)CC1	?	25.1µM	i	12.6µM	24.3µM	27.3µM	i	21.7µM
COc1ccc(C(=O)NC2CCN(c3cc(-c4ccc(F)cc4)[nH]n3)C2)cc1 (centres undefined)	?	?	i	i	nt	nt	nt	nt
